Measurements as given in PubChem BioAssay AID651871 (Sanford-Burnham Center for Chemical Genomics, 2012).

These molecules were tested on HL-1 (assay: cardiomyocyte survival under oxidative or metabolic stress – cell-based, panel, H9c2 and HL-1, ATP luminescence, set 2, SAR follow-up (AID 651871;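 note: cells exposed to stressor for 2 h before ATP readout; reference of the scale not given here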)). Details: H9c2/HL-1 cardiomyocytes, 2-deoxyglucose stress, with 2-deoxyglucose, run 16, at 79 µM (top of the series).
For COc1ccc2nc(-c3cc(OC)c(OC)c(OC)c3)cc(C(=O)NCC(=O)Nc3ccc(C(C)=O)cc3)c2c1, the activity (protection/inhibition) was 84.4%.
COc1ccc2c(c1OC)C(=O)N1c3ccccc3C(=O)N(Cc3cccc(Cl)c3Cl)C21 (stereo not drawn) showed an activity (protection/inhibition) of -9.37%.
With CCOC(=O)c1cccc(NC(=O)CNC(=O)c2cc(-c3cc(OC)c(OC)c(OC)c3)nc3ccccc23)c1 the activity (protection/inhibition) was 130%.
